# Results reported in PubChem BioAssay (NCI).
# Compounds without any hit were thinned out: in the full panel of roughly 83,000, 20% have a hit.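 Single-dose data. Exposure time 48 hours. Values below 10 considered active.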 Unmarked numbers belong to inactive results. The source made the active and inactive calls.
# What was measured:
# Assay in all cases: NCI-60 one-dose screen, 48 h (100 = growth as untreated, 0 = no growth, -100 = all killed)
# Settings in all cases: 10 µM unless noted
# T-47D breast = tested on: T-47D breast
# BT-549 breast = tested on: BT-549 breast
# MDA-MB-435 melanoma = tested on: MDA-MB-435 melanoma
# SW-620 colon = tested on: SW-620 colon
# MCF7 breast = tested on: MCF7 breast
# HCT-116 colon = tested on: HCT-116 colon
# HCC-2998 colon = tested on: HCC-2998 colon
# KM12 colon = tested on: KM12 colon
# MDA-MB-468 breast = tested on: MDA-MB-468 breast
Compound,growth (T-47D breast),growth (BT-549 breast),growth (MDA-MB-435 melanoma),growth (SW-620 colon),growth (MCF7 breast),growth (HCT-116 colon),growth (HCC-2998 colon),growth (KM12 colon),growth (MDA-MB-468 breast)
COc1ccc(-c2nc3cc(C)ccc3n2CC(=O)N=Nc2c(O)[nH]c3ccccc23)cc1,28.9%,-63.2% (active),12.4%,6.89% (active),20%,-95.1% (active),26.8%,14.1%,-0.636% (active)
COc1cc(/C=C/C(=O)c2ccc(C)cc2)ccc1Oc1nc(Nc2ccc(F)cc2)nc(N(C)C)n1,15.4%,-30.1% (active),53.9%,6.82% (active),11.9%,-80.3% (active),91.9%,65.4%,40.1%
COc1ccc(/C=C/c2nc3ccccc3n3c(-c4ccc(Cl)cc4)nnc23)cc1,80.6%,114%,96.1%,99.2%,73.1%,88.3%,110%,93.1%,106%
Cc1ccc(-c2nc(Nc3ccccc3S(N)(=O)=O)c3ccccc3n2)cc1,90.8%,115%,85.4%,85.8%,81.6%,40%,104%,65.3%,98.4%
COc1cccc(-c2nc(Nc3ccc(S(N)(=O)=O)cc3)c3ccccc3n2)c1,20.9%,54.5%,38.8%,36.1%,19.8%,32.2%,6.44% (active),6.75% (active),24%
C=C1CCC2C3(C)COC(c4ccccc4)OC3CCC2(C)C1CC(NCc1ccccc1)C1=CCOC1=O (configuration not stated),63.6%,73.4%,85%,89.8%,70.2%,69%,81.2%,85.6%,49.3%
Cc1cc(C)cc(NC(=O)Cn2cc(COn3nnc4ccccc43)nn2)c1,100%,108%,100%,115%,99.5%,103%,104%,114%,98.7%
C/C(=N\N=C1/C(=O)Nc2ccccc21)c1ccc2c(c1)Nc1ccccc1S2,26.8%,43.9%,-52.5% (active),63.5%,22.2%,16.2%,75.7%,66.4%,34.6%
COc1ccc(NC(=O)[C@H](C)N)cc1C(=O)Nc1cccc(C2CC(=O)c3c(cc(OC)c(OC)c3OC)O2)c1 (some centres not stated),53.7%,67.3%,93.2%,99.4%,72.1%,93.9%,109%,87%,76.1%
COc1cc(C2CC(c3ccc(S(=O)(=O)NCCNc4nc(Nc5ccc(F)cc5)nc(N(C)C)n4)cc3)=Nc3c(N)nc(N)nc3N2)cc(OC)c1OC (configuration not stated),56.2%,62.8%,87.1%,96.3%,51.1%,82.6%,87.5%,95.5%,0.318% (active)
O=C(Nc1ccccc1)N1CCN(c2cc(-c3cn(-c4ccccc4)nc3-c3cccc(O)c3)ccn2)CC1,13.1%,67.3%,13.7%,87.5%,63.3%,65.7%,81.8%,39.5%,58.7%
O=c1cc(-c2ccccc2)oc2cc(OCCCC[P+](c3ccccc3)(c3ccccc3)c3ccccc3)cc(O)c12,-62.5% (active),-83% (active),-67.5% (active),-81.7% (active),-79.1% (active),-58.1% (active),-93.1% (active),-85.2% (active),-84.9% (active)
O=C(Nc1cccc(-n2cnc3cc(-c4ccc(O)cc4)ccc32)c1)C1CC1,30.6%,30.8%,-4.17% (active),38.2%,24.9%,9.12% (active),28.4%,0.14% (active),21%
CCCSc1nc(NCCc2c[nH]c3ccccc23)c(C#N)c(-c2ccc(OC)cc2)n1,15.3%,83.2%,62.5%,42.5%,7.41% (active),20.8%,48%,37.1%,26.4%
CCCCSc1nc(NCCc2c[nH]c3ccccc23)c(C#N)c(-c2ccccc2)n1,-0.0859% (active),70.2%,49.2%,4.59% (active),3.23% (active),4.22% (active),16.3%,7.79% (active),3.04% (active)
COc1ccc(/C=C/c2n(Cc3ccc4ccccc4c3)c3ccccc3[n+]2Cc2ccc3ccccc3c2)cc1,-70.1% (active),-93.1% (active),-91.1% (active),-96.2% (active),-71.3% (active),-95.3% (active),-84.3% (active),-84.5% (active),-83.9% (active)
NS(=O)(=O)c1ccc(N=Nc2c(O)n(CC(=O)Nc3ccccc3)c3ccccc23)cc1,60.8%,25.5%,9.55% (active),-17.4% (active),14.9%,-45.3% (active),12.9%,13.9%,36.5%
CCC(C)(C)c1ccc(OCCCCCCN2CCN(c3ccncc3)CC2)cc1,-44.4% (active),-44.2% (active),-0.134% (active),-62% (active),-58.1% (active),-69.3% (active),-74.1% (active),7.93% (active),-81.5% (active)
COc1ccc(C2=NN(c3ccccc3)C(c3ccc(OC)c(OCc4ccccc4)c3)C2)cc1OC (configuration not stated),84.4%,107%,97.2%,101%,84.9%,74.8%,107%,97.7%,101%
Cc1cccc(-c2nc(Nc3ccc(C)c(S(N)(=O)=O)c3)c3ccccc3n2)c1,29.1%,75.6%,34.9%,23.7%,1.69% (active),25.3%,-63.7% (active),-24.8% (active),13.4%
CN(C)CCOc1ccc(C(=O)C2[C@H](c3ccc(Cl)cc3)[C@@H](c3ccccc3)NC23C(=O)Nc2ccc(Br)cc23)cc1 (some centres not stated),42%,67%,-66.5% (active),-80% (active),-59.8% (active),-96.6% (active),-94.4% (active),-48.4% (active),-84.7% (active)
CC12CC[C@@H]3[C@]4(C)COC(c5c(F)cccc5F)O[C@@H]4CC[C@@]3(C)[C@@H]1CC(C1=CCOC1=O)O2 (some centres not stated),55%,48.3%,86.1%,100%,58.4%,49.1%,76.7%,72.6%,52.1%
C=CC(=O)Nc1ccc(C)c(Oc2ccc(Cl)cc2)c1,41.8%,22.8%,43.9%,43.8%,36.8%,52.1%,58.4%,47.2%,10.2%
C#CCOc1ccc(/C=N/Nc2nc(-c3cc4cc(OC)ccc4oc3=O)cs2)cc1OC,51.8%,54.1%,63.9%,39.7%,57.3%,46.4%,84.4%,50.3%,42.9%
O=C(COc1ccc(NC(=O)Nc2ccc(Cl)c(Cl)c2)cc1)N=Nc1c(O)[nH]c2ccccc12,11.6%,-38.4% (active),-63.8% (active),-62% (active),-6.27% (active),-1.24% (active),-49.3% (active),-38.3% (active),-47.7% (active)
COc1cc2c(c(OC)c1OC)C(=O)CC(c1cccc(NC(=O)[C@@H](N)CC(C)C)c1)O2 (some centres not stated),86%,94.3%,91.2%,107%,86.8%,101%,117%,97.2%,89.3%
Clc1cccc(-c2ccc(OCCCN3CCN(c4ccncc4)CC3)cc2)c1,-37.5% (active),20.4%,-51.6% (active),-66.2% (active),-61.4% (active),-76.7% (active),-91.5% (active),-43.8% (active),-62.3% (active)
OCNc1ccc(-n2cnc3cc(-c4ccc(O)cc4)ccc32)cc1C(F)(F)F,23.8%,24%,7.66% (active),27.1%,10.1%,22.6%,43.4%,4.46% (active),27.7%
